Consider four molecules from PubChem BioAssay AID1932 (Vanderbilt High Throughput Screening Facility, 2009).

A number with no mark means an inactive call. How the calls were made is not given here.

Muscarinic acetylcholine receptor M1 (Rattus norvegicus), sequence (P08482 whole entry, looked up): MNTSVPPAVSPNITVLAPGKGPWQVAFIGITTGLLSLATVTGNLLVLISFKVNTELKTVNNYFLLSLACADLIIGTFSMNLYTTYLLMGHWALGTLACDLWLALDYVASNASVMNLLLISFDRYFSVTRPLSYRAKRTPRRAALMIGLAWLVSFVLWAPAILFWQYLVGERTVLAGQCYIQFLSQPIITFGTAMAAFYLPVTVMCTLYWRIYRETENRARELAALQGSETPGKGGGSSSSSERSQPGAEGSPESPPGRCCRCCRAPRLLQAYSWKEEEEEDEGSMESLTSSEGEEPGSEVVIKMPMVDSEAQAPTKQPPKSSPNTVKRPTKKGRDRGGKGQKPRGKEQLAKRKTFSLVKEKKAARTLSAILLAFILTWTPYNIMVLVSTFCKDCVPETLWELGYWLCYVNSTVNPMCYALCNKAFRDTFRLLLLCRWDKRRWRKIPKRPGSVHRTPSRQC

This experiment concerns the target Muscarinic acetylcholine receptor M1 (Rattus norvegicus) (UniProt P08482). The experiment can be described thus: rat M1 acetylcholine curve fold-shift by analogs, SAR follow-up, selectivity assay for M4 PAM project, cell-based, ACh fold-shift, calcium mobilization (AID 1932). The following applies: rM1-expressing cells, ACh CRC fold-shift; series mostly up to 1 µM; ACh response, % max: at the top concentration. Background: Calcium assays in cells follow changes in intracellular calcium, usually with a dye or a luminescent sensor.
Regarding `COc1ccc(CNC(=O)c2sc3nc(OCc4ccncc4)cc(C)c3c2N)cc1`, the “ACh response, % max” value was 96.3.

As to `Cc1cc(OCc2ccncc2)nc2sc(C(=O)NCc3cc(F)ccc3F)c(N)c12`, the “ACh response, % max” value was 92.8.

Turning to `Cc1cc(OCCN2CCOCC2)nc2sc(C(=O)NC(C)(C)C)c(N)c12`, the “ACh response, % max” value is 93.7.

Regarding `Cc1cc(OCc2ccncc2)nc2sc(C(=O)NCc3cccc(F)c3F)c(N)c12`, the “ACh response, % max” value is 92.3.
